Structures are written as SMILES. Screen size: about 290,000 compounds; about 370 (0.13%) were called active. This is one part of a sample in which actives are shown more often than they occur. Potency and affinity values are given separately. Unmarked numbers belong to inactive results.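 How the source made its calls: active means spots per cell inhibited over 60%, with over 100 cells counted and total cytoplasm intensity under 500,000; inconclusive means wells with under 100 cells, flagged as likely toxic; inactive means the rest.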

The target of the assay is G-protein coupled receptor 55 (Homo sapiens) (UniProt Q9Y2T6). In words: GPR55 antagonists blocking LPI-driven arrestin recruitment, primary screen, imaging, U2OS, beta-arrestin-GFP, LPI agonist (AID 2013).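 Further: U2OS cells stably carrying GPR55 and arrestin-GFP stimulated by 5 µM LPI near EC80; imaged beta-arrestin-GFP aggregate spots per cell after agonist stimulation; plate controls were LPI-stimulated DMSO wells for no effect and DMSO wells without LPI for full effect.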 To be noted: U2OS GPR55 beta-arrestin-GFP translocation imaging, LPI antagonism; at 10 µM; stronger effect = higher value.
Sequence of G-protein coupled receptor 55 (Homo sapiens) (Q9Y2T6 whole entry, looked up): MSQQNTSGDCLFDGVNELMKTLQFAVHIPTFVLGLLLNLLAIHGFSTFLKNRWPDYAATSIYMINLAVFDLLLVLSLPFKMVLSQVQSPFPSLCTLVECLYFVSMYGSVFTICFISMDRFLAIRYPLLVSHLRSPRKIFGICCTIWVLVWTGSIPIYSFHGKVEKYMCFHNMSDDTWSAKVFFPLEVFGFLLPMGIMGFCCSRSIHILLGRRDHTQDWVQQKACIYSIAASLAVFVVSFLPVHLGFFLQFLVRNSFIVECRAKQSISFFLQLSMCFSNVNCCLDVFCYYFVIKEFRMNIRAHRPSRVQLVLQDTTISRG
With `Cc1cc(/C=N/Nc2ccc([N+](=O)[O-])cn2)c(C)n1-c1ccccc1`, the inhibition is 13.4%.

As to `C=CCc1c(C)nc(-c2ccccc2)nc1N/N=C(\C)c1ccccc1`, the inhibition was 8.1%.

As to `CC(=O)C1=C(C)NC(SCC(=O)c2ccccc2)=C(C#N)C1c1ccco1` (stereo not drawn), the inhibition was 16.3%.

Take `Nc1cc(=O)[nH]c(SC/C=C/c2ccccc2)n1`: the inhibition is -21.6%.

For `O=C(CC12CC3CC(CC(C3)C1)C2)NCc1ccco1`, the inhibition was 11.3%.

Consider `CC(C)CC1(C)NC(=O)N(Cc2cc([N+](=O)[O-])cc3c2OCOC3)C1=O` (stereo not drawn), for which the inhibition was -6.2%.

On to `CCCNc1nc(=S)n(-c2ccccc2)c(C)c1C(C)=O`, for which the inhibition was 4.7%.

Take `CCn1cc(CN2CCC(C(=O)Nc3ccc(Oc4ccccc4)nc3)CC2)cn1`: the inhibition is 17%.

On to `COc1ccccc1CNC(=O)C1CCN(S(=O)(=O)c2ccc(-n3cnnn3)cc2)CC1`, for which the inhibition was 1%.

Regarding `CCN(C(=O)CC(C)C)c1nnc(Cn2nnc3ccccc32)s1`, the inhibition was 6.1%.

For `O=C1C2C3C=CC(C3)C2C(=O)N1CCCCCCN1C(=O)C2C3C=CC(C3)C2C1=O` (stereo not drawn), the inhibition was 12%.

For `Fc1ccc(-c2n[nH]c(=S)c3ccccc23)cc1`, the inhibition was 98% (active).

With `CCOC(=O)c1ccc(NC(=O)c2ccc3c(c2)C(=O)N(Cc2cccnc2)C3=O)cc1`, the inhibition is -16.9%.

With `CCOC(=O)c1c(C)n(C)c2ccc(OC)c(NC(=O)CN3CCC(C(=O)OCC)CC3)c12`, the inhibition was -6.7%.

On to `CCS(=O)(=O)Nc1ccc(Cc2ccncc2)cc1`, for which the inhibition is -1.6%.

For the molecule `Cc1csc(SCC(=O)Nc2sccc2C(N)=O)n1`, the inhibition is 2.4%.

As for `S=c1[nH]nc(-c2ccccc2)c2ccccc12`, the inhibition is -20.4%.

Turning to `COc1ccccc1NC(=O)CCN1CC(C)OC(C)C1` (stereo not drawn), the inhibition is 3.2%.

Turning to `COc1cc(C2=NOC(C(=O)Nc3cc(C)on3)C2)cc(OC)c1OC` (stereo not drawn), the inhibition is 0.6%.

As for `Cc1ccc2nc3c(cc(C(=O)NCc4ccco4)c(=N)n3Cc3ccco3)c(=O)n2c1`, the inhibition was 23.2%.

In the case of `CC(=O)N(C(C)=O)c1nc(-c2ccccc2)cn1/N=C/c1ccccc1`, the inhibition is 7.8%.

On to `Cc1cccc(C)c1NS(=O)(=O)c1cc2c3c(c1)CC(=O)N3CCC2`, for which the inhibition was 6.8%.

As to `CCCC(=O)N(C1CC(C)C(C#N)(C#N)C1(C#N)C#N)N(C)C` (stereo not drawn), the inhibition was 98.9% (active).

Take `COc1ccc(S(=O)(=O)CC(=O)c2cc3cccc(C)c3oc2=O)cc1`: the inhibition is -0.3%.

Consider `Cc1cc(C(=O)NN)c(C)o1`, for which the inhibition is 1%.

For `Cc1c(Br)c([N+](=O)[O-])nn1CC(=O)N1CCN(C23CC4CC(CC(C4)C2)C3)CC1`, the inhibition was 10.9%.

As for `CC(C)(C)c1ccc(O)c(N=Cc2cc3c(cc2[N+](=O)[O-])OCO3)c1`, the inhibition is -3.2%.

As for `CC(NC(=O)/C(C#N)=C/c1ccc([N+](=O)[O-])o1)c1ccccc1` (stereo not drawn), the inhibition was 4.1%.

On to `Cc1cccc(Cc2cnc(N3C(=N)SC(c4ccccc4)C3=O)s2)c1` (stereo not drawn), for which the inhibition is 2.3%.

With `O=C(CC12CC3CC(CC(C3)C1)C2)NC(=S)NCc1ccccc1`, the inhibition is 53%.

With `Cc1cc(SCC(=O)N/N=C/c2ccc(O)cc2O)nc2ccccc12`, the inhibition is 13.8%.

Take `CC(C(=O)Nc1ccccc1)C(=O)Nc1ccccc1`: the inhibition is -4.5%.

For `C[C@@H]1C[C@@H]2OC(=O)[C@]3(C)[C@H]2[C@@H](OC3(C)O)[C@]2(C)C(=O)C=C[C@H]12` (stereo partly drawn), the inhibition was 6.3%.

Regarding `CCc1ccc(CN2CCCC(C(=O)N3CCCCC3)C2)cc1` (stereo not drawn), the inhibition is 12%.

On to `CCOC(=O)c1c(-c2ccccc2)oc2ccc(O)cc12`, for which the inhibition is -6%.

Take `CC(O)CNc1cnccn1` (stereo not drawn): the inhibition was 14.2%.

Turning to `C/C(=N/NC(=O)CNC(=O)c1cccnc1)c1cccc([N+](=O)[O-])c1`, the inhibition was -4.3%.

Regarding `S=C(Sc1ccc(Cl)cc1)Sc1ccc(Cl)cc1`, the inhibition is 91.8% (active).

For `CC(C)(C)c1nn(-c2ccccc2)c2[nH]c(=O)c(CNCc3ccco3)cc12`, the inhibition is 39.5%.

Regarding `COc1ccccc1NC(=O)CN1CCN(CC(=O)Nc2cc(NC(C)=O)ccc2OC)CC1`, the inhibition is -4.4%.

Consider `COc1cccc(OC)c1C1=NC(C)(C)CO1`, for which the inhibition was 6.1%.

As to `COc1ccc(-c2csc(Nc3cccc(C)n3)n2)cc1C`, the inhibition was 13.8%.

Regarding `CCOC(=O)CC1C(=O)NCCN1c1nc2ccc(C)cn2c(=O)c1/C=C1\SC(=S)N(CC(C)C)C1=O` (stereo not drawn), the inhibition is 26.9%.

For `O=C(Nc1ccc(Nc2ccccc2)cc1)c1ccc(Cl)c([N+](=O)[O-])c1`, the inhibition was 12%.

On to `O=C(NC12CC3CC(CC(C3)C1)C2)c1ccc(-c2cccc(Cl)c2)o1`, for which the inhibition is 2.9%.

Turning to `NC(=O)C1CCN(C(=O)C2CC(=O)N(c3ccc(F)cc3)C2)CC1` (stereo not drawn), the inhibition was -0.2%.

For the molecule `COc1cc(S(=O)(=O)Nc2ccccc2)ccc1N=Cc1c(C)[nH]n(-c2ccc(C)cc2)c1=O`, the inhibition was 7.7%.

For the molecule `COc1ccc(-c2nnn(CC(=O)NCCc3ccc(OC)c(OC)c3)n2)cc1`, the inhibition was -2.6%.

On to `CC(C)(C)c1ccc(CN2C3=NCCCN3c3ccccc32)cc1`, for which the inhibition was 29.1%.

Consider `O=[N+]([O-])c1c(Nc2cccc(O)c2)cc(Cl)c2nonc12`, for which the inhibition is 77.1% (active).

Take `Cc1cccc(C)c1-n1cccc1/C=C1\SC(=S)N(c2cccc(C(=O)O)c2)C1=O`: the inhibition is 21.8%.

In the case of `O=C(CSc1nc2ccccc2[nH]1)N=Nc1c(O)[nH]c2ccccc12`, the inhibition is -8.4%.

As for `COc1ccc2oc(=O)c(C(=O)N3CCN(c4ccc(F)cc4)CC3)cc2c1`, the inhibition was 4.2%.

With `CCn1c(SCC(N)=O)nc2c1c(=O)n(C)c(=O)n2C`, the inhibition was -11%.

Regarding `COc1ccc(C2Nc3cc(OC)ccc3-n3cccc32)cc1` (stereo not drawn), the inhibition was 8.6%.

As for `Clc1ncnc2c1oc1ccccc12`, the inhibition is 26.5%.

Consider `CCOC(=O)c1c(C)[nH]c(C)c1S(=O)(=O)N(C)CC(=O)Nc1cccc(F)c1`, for which the inhibition was 8%.

As to `COCCN1C=C(C(=O)OC)C(c2cc3c(cc2Br)OCO3)C(C(=O)OC)=C1`, the inhibition was 1%.
